PubChem BioAssay AID504652 (National Center for Advancing Translational Sciences (NCATS), 2011)
Among all 360,000 compounds or so, about 11,000 (3.1%) were called active. This is one part of a sample in which actives are shown more often than they occur. Rule as the data show it: active = activity change below about -30%; inactive = the rest.
% is scaled to controls: 0 for no effect and ±100 for the full control effect.

The compounds below were run against D(1A) dopamine receptor (Homo sapiens) (UniProt P21728) (assay: Antagonist of Human D 1 Dopamine Receptor: qHTS). Details: HEK293 TREx D1 cells, calcium flux, dopamine EC80; at 10 µM; stronger effect = lower value.
Chain of D(1A) dopamine receptor (Homo sapiens) (P21728 whole entry, looked up): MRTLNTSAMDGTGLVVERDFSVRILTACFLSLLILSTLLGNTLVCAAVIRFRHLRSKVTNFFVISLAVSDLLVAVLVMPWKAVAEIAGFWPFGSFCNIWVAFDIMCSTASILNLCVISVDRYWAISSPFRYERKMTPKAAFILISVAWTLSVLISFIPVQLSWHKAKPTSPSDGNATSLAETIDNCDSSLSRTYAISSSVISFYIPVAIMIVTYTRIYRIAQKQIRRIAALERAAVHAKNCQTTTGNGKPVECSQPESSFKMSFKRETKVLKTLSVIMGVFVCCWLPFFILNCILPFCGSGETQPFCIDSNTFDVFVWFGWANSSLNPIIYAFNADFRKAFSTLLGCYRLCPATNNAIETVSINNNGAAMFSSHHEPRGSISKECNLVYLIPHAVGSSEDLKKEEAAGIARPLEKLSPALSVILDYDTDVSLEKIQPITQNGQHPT
Excerpt: Dopamine receptors (DARs) are involved in the etiology and/or therapy of a number of neuropsychiatric and endocrine disorders. For instance, all receptor-based antiparkinsonian drugs work via stimulating the […] DAR subtype whereas all FDA-approved antipsychotic agents are antagonists of this receptor. […] There are three different types of allosteric modulators that we are seeking, two of which will stimulate or augment receptor signaling, allosteric agonists and potentiators, while the third, allosteric antagonists, will attenuate receptor signaling. The present primary screening assay measures compound antagonism after an EC80 addition of dopamine by tracking calcium flux in a […], inducible Hek293 Trex D1 cell line. NIH Chemical Genomics Center [NCGC] NIH Molecular Libraries Probe Centers Network [MLPCN] MLPCN Grant: NS064831-01 Assay Submitter (PI): David Sibley
Freshly passaged cells are plated in 1536 well black, clear bottom plates at a density of 4000 cells/well in 3 ul of complete media containing 1x tetracycline inducer. After an overnight incubation at 30 C in 5% CO2, cells are loaded with 2 ul of the no wash Calcium Assay Kit (ABD Bioquest) and incubated at room temperature for 30 to 90 minutes. Agonist read: A 10 cycle (1 second/cycle) baseline measurement is taken and then the FDSS online 1536 pintool delivers 23 nl of compound library (as well as dopamine controls) to the plate. The plate is measured for kinetically at 1 cycle/sec for 180 seconds. Following the 180 second read, 1 ul of an EC80 (negative modulation assay) is delivered by an onboard pipette head. Measurements are taken kinetically for an additional 180 seconds.
`CCc1ccc(OCC(=O)N2CCN(CC(=O)Nc3ccccc3Cl)CC2)cc1` was tested, and the activity change, negative = inhibition was -5.54% (inactive). For `C/C(CCc1c[nH]c2ccccc12)=N\O`, the activity change, negative = inhibition was 1.61% (inactive). In the case of `CN1CCc2cc3c(cc2[C@H]1[C@@H]1OC(=O)c2c1ccc1c2OCO1)OCO3`, the activity change, negative = inhibition is reported as -19.5% (inactive). With `CCN1CCN(c2ccc([N+](=O)[O-])cc2C#N)CC1` the activity change, negative = inhibition was 1.99% (inactive). `c1cncc(CNCCc2c[nH]c3ccccc23)c1` was tested, and the activity change, negative = inhibition was -33.9% (active). With `COC(=O)C1=C(c2ccc(-c3ccccc3)c(F)c2)C[C@@H]2CC[C@H]1N2C(=O)NCc1ccc(F)cc1` the activity change, negative = inhibition was -0.711% (inactive). With `Cc1cc(C(=O)OCC(=O)Nc2c(F)cccc2F)c(C)n1C1CC1` the activity change, negative = inhibition was 2.31% (inactive). In the case of `Cc1cc(OCc2cc(C(=O)O)oc2C)c2c3c(c(=O)oc2c1)CCCC3`, the activity change, negative = inhibition is reported as 63% (inactive). `CN1CCN(C(=S)SCC(=O)Nc2ccc(Cl)cc2C(=O)c2ccccc2)CC1` was tested, and the activity change, negative = inhibition was -39.4% (active). For `CN(C)CC1CCCCC1=O` (stereo not given), the activity change, negative = inhibition was 9.1% (inactive). For `CCOCCc1c(O)[nH]c(=S)[nH]c1=O`, the activity change, negative = inhibition was -33.1% (active). `COC(=O)C1=C(c2ccc(F)cc2OCc2ccccc2)C[C@@H]2CC[C@H]1N2C(=O)NCc1ccc(Cl)cc1` was tested, and the activity change, negative = inhibition was 12.1% (inactive). In the case of `Cn1c(O)c(C=Nc2ccc3c(c2)CCC3)c(=O)n(C)c1=O`, the activity change, negative = inhibition is reported as -5.53% (inactive). With `O=C(CCCn1c(=O)[nH]c2cc(Cl)ccc2c1=O)N1CCC2(CC1)OCCO2` the activity change, negative = inhibition was -7.09% (inactive). `Cc1cccc(-n2c(O)c(/C=N/N3CCOCC3)c(=O)[nH]c2=S)c1` was tested, and the activity change, negative = inhibition was -42.1% (active). `COc1c(O)ccc2c1-c1c3c(cc4c1C(C2)N(C)CC4)OCO3` (stereo not given) was tested, and the activity change, negative = inhibition was -68% (active). For `CC(C)n1c(=O)c(C=Nc2ccc(Br)cc2)c(O)n(Cc2ccco2)c1=O`, the activity change, negative = inhibition was 14% (inactive). With `O=C(COC(=O)c1ccccc1)Nc1ccc(Cl)cc1C(=O)c1ccccc1` the activity change, negative = inhibition was -31.5% (active). For `NCC(O)c1ccc(O)cc1` (stereo not given), the activity change, negative = inhibition was -66.9% (active). For `CC(C)CN1CCN(Cc2ccccc2C(F)(F)F)CC1CCO` (stereo not given), the activity change, negative = inhibition was 0.591% (inactive). In the case of `O=C(Nc1ccc(Cl)cc1C(=O)c1ccccc1)c1cc(Cl)cc(Cl)c1`, the activity change, negative = inhibition is reported as 23.8% (inactive). `C[C@]12CC[C@H](O)C[C@H]1CC[C@@H]1C2CC[C@]2(C)[C@@H](C3=CC(=O)OC3)[C@@H](O)C[C@]12O` (stereo not given in full) was tested, and the activity change, negative = inhibition was -17.2% (inactive). `CCN1C(=O)C(=Cc2c(C)n(CC(=O)NCC3CCCO3)c3ccccc23)C(=O)N(CC)C1=S` (stereo not given) was tested, and the activity change, negative = inhibition was -0.95% (inactive). `CCc1nc2ccccc2c(=O)n1-c1cccc(OC)c1` was tested, and the activity change, negative = inhibition was 2.19% (inactive). `Cc1ccc(Cn2c(C)c3cnn(CC(=O)N4CCC5(CC4)OCCO5)c(=O)c3c2C)cc1` was tested, and the activity change, negative = inhibition was -49.4% (active). With `NCCc1ccc(S(=O)(=O)F)cc1` the activity change, negative = inhibition was -35.8% (active). `COc1ccc(C2NCc3ccc4c(c3-n3cccc32)OCO4)cc1OC` (stereo not given) was tested, and the activity change, negative = inhibition was -8.31% (inactive). `CNC(=O)O/N=C(\N)Cc1csc2ccccc12` was tested, and the activity change, negative = inhibition was -21.2% (inactive). For `CSc1nc2ccc(C)cc2c(=O)n1-c1cccnc1`, the activity change, negative = inhibition was 7.08% (inactive). `CC(C)c1ccc(-n2c(O)c(/C=N/N3CCOCC3)c(=O)[nH]c2=S)cc1` was tested, and the activity change, negative = inhibition was 21.3% (inactive). For `COC(=O)C1=C(c2ccc(F)cc2OCc2ccccc2)C[C@@H]2CC[C@H]1N2C(=O)NCc1ccc(C(C)(C)C)cc1`, the activity change, negative = inhibition was -11.5% (inactive). In the case of `CCOP(=O)(OCC)C(NC(=O)NC)C(N)=O` (stereo not given), the activity change, negative = inhibition is reported as 4.22% (inactive). `COc1ccccc1N=Nc1c(O)[nH]c(=S)[nH]c1=O` was tested, and the activity change, negative = inhibition was -9.34% (inactive). With `COC(=O)C1=C(c2ccccc2OCc2ccccc2)C[C@@H]2CC[C@H]1N2C(=O)NCc1ccc(OC)cc1` the activity change, negative = inhibition was -30.4% (active). With `Cc1ccccc1NC(=O)COC(=O)c1cc(C)n(C2CC2)c1C` the activity change, negative = inhibition was 2.42% (inactive). In the case of `CC1=CC(=Cc2sc3ccccc3[n+]2C)C=C(C)O1`, the activity change, negative = inhibition is reported as -35.2% (active). `Cc1ccc(C(C)C)c(OCC(=O)N2CCN(CC(=O)N3CCOCC3)CC2)c1` was tested, and the activity change, negative = inhibition was 1.15% (inactive). `CNC(=O)N(C)c1nnc(C(C)(C)C)s1` was tested, and the activity change, negative = inhibition was 9.77% (inactive). `C=CCn1c(O)c(/C=N/N2CCOCC2)c(=O)[nH]c1=S` was tested, and the activity change, negative = inhibition was 6.62% (inactive). In the case of `CC(C)c1c(CN(C)C(C)Cc2ccccc2)n(C)n(-c2ccccc2)c1=O` (stereo not given), the activity change, negative = inhibition is reported as -2.93% (inactive). `Cc1ccc(-c2cc(C(=O)N3CCC4(CC3)OCCO4)no2)cc1` was tested, and the activity change, negative = inhibition was -7.04% (inactive). In the case of `COC(=O)C1=C(c2ccc3ccccc3c2)C[C@@H]2CC[C@H]1N2C(=O)NCCO`, the activity change, negative = inhibition is reported as -40.5% (active). `Cc1ccc(-n2c(/C=C/c3cccc(C(F)(F)F)c3)nc3ccccc3c2=O)cc1` was tested, and the activity change, negative = inhibition was 11.5% (inactive). For `CC(C)Oc1cccc(C(=O)C2CCCN(C3CCOCC3)C2)c1` (stereo not given), the activity change, negative = inhibition was -26.6% (inactive). `O=C(CCN1CCCCC1)NCC(=O)Nc1ccc(Br)cc1C(=O)c1ccccc1` was tested, and the activity change, negative = inhibition was -20.3% (inactive). For `OC(Cn1c2ccccc2c2ccccc21)C[n+]1ccccc1` (stereo not given), the activity change, negative = inhibition was 13.9% (inactive). In the case of `CC(C)c1ccc(OCC(=O)N2CCCN(C)CC2)cc1`, the activity change, negative = inhibition is reported as -12.3% (inactive). In the case of `COC(=O)C1=C(c2cccc(OCc3ccccc3)c2)C[C@@H]2CC[C@H]1N2C(=O)NCc1ccc(Br)cc1`, the activity change, negative = inhibition is reported as -2.72% (inactive). In the case of `Cc1ccc(NC(=O)N(Cc2ccc3c(c2)OCO3)C2CCN(Cc3ccccc3)CC2)cc1F`, the activity change, negative = inhibition is reported as 2.05% (inactive). For `COC(=O)C1=C(c2ccc(F)cc2F)C[C@@H]2CC[C@H]1N2C(=O)NC1CC1`, the activity change, negative = inhibition was 25.8% (inactive). `O=c1[nH]c(=S)n(C2CC2)c(O)c1/C=N/N1CCOCC1` was tested, and the activity change, negative = inhibition was -3.33% (inactive). `CN1CCN(C(=O)COc2ccc(C(C)(C)C)cc2Br)CC1` was tested, and the activity change, negative = inhibition was -15.7% (inactive). For `O=C(CN1CCCCC1)Nc1ccc(Br)cc1C(=O)c1ccccc1Cl`, the activity change, negative = inhibition was -26.5% (inactive). In the case of `COc1ccccc1N=C1SCCCN1C`, the activity change, negative = inhibition is reported as -10.1% (inactive). For `CN(c1ccccc1)c1ccc([N+](=O)[O-])c2nonc12`, the activity change, negative = inhibition was 0.138% (inactive). In the case of `Cn1c(O)c(C(=Nc2ccc(F)cc2)c2ccccc2)c(=O)n(C)c1=O`, the activity change, negative = inhibition is reported as -33.5% (active). For `Cn1cc(C(=O)OCC(=O)N2CCCC2)c2ccccc21`, the activity change, negative = inhibition was -0.659% (inactive). `Cc1nn(-c2ccccc2)c(C)c1NC(=O)COC(=O)Cc1ccccc1` was tested, and the activity change, negative = inhibition was -0.424% (inactive). In the case of `COC(=O)C1=C(c2ccc(Cl)c(C(F)(F)F)c2)C[C@@H]2CC[C@H]1N2C(=O)NC(C)C`, the activity change, negative = inhibition is reported as -3.99% (inactive). `Cn1cc(/C=C/c2nc3ccccc3c(=O)n2-c2ccccc2)c2ccccc21` was tested, and the activity change, negative = inhibition was 11% (inactive). With `COc1ccc(-c2nc(CS(=O)CC(=O)N3CCC4(CC3)OCCO4)c(C)o2)cc1` (stereo not given) the activity change, negative = inhibition was -3.25% (inactive). With `CC(C)(C)[C@]1(O)C[C@@H]2OC(=O)C[C@@]23C(=O)O[C@@H]2OC(=O)[C@H](O)[C@]213` the activity change, negative = inhibition was 0.221% (inactive). In the case of `CC(C)c1ccc(OCC(=O)N2CCN(C)CC2)c(Br)c1`, the activity change, negative = inhibition is reported as -34.7% (active). In the case of `O=C(NC(=S)N1C[C@H]2C[C@H](C1)c1cccc(=O)n1C2)c1ccc(F)cc1`, the activity change, negative = inhibition is reported as -0.512% (inactive). For `CC(Cc1ccccc1)NCCC(c1ccccc1)c1ccccc1` (stereo not given), the activity change, negative = inhibition was 15.9% (inactive). For `COc1ccc(CNCCc2c[nH]c3ccccc23)cc1OC`, the activity change, negative = inhibition was -8.11% (inactive). With `COC(=O)C1=C(c2ccc(C(C)=O)cc2)C[C@@H]2CC[C@H]1N2C(=O)NCCNC(C)=O` the activity change, negative = inhibition was 24% (inactive). With `O=C(CCNS(=O)(=O)c1ccccc1)Nc1ccc(Cl)cc1C(=O)c1ccccc1` the activity change, negative = inhibition was -6.99% (inactive). For `COC(=O)C1=C(c2cccc(OCc3ccccc3)c2)C[C@@H]2CC[C@H]1N2C(=O)NNCc1ccccc1`, the activity change, negative = inhibition was -14.3% (inactive). `CC(=NC1CCN(Cc2ccccc2)CC1)c1c(O)n(C)c(=O)n(C)c1=O` was tested, and the activity change, negative = inhibition was -0.272% (inactive).
